According to the supplement of paper PMC10338343:
± gives the standard deviation. Over roughly 8,200 sequences, “pre-steady-state target cleavage rate” has its median near 0.024; the highest 2% begin near 1.3. The entries come from a sample that favours the highest values as a whole.

Tested on: MIWI (PIWIL1) piRISC loaded with L1MC piRNA (30 nt)
Experiment: pre-steady-state target cleavage rate (min^-1); MIWI and MILI are mouse PIWI proteins and EfPiwi is from a freshwater sponge; tags in brackets are library labels; higher = faster piRNA-guided slicing of the target
Settings: guide: L1MC piRNA 5'p-UAACUAAAUACUAUGCAAGCUGUAGGUCCU
Summary of the method: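 A transcribed, DNA-blocked target RNA library […] was incubated at 33 °C for 0–8 or 0–960 min with 1 nM active affinity-purified piRISC carrying one synthetic guide, in HEPES–potassium acetate buffer with or without 500 nM GTSF1 partner protein. Uncleaved targets were then sequenced and normalised to depth and to weakly complementary targets. Data from three trials were pooled, with k3 capped at 0.0001 min^-1, and a burst-and-steady-state fit yielded the pre-steady-state cleavage rate.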

[1] = auxiliary factor: 500 nM mouse GTSF1
[2] = auxiliary factor: none (no GTSF1)
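Also: 1 nM active piRISC with 0.1 nM target library at 33 °C single turnover.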

Sequence | pre-steady-state target cleavage rate [1] | pre-steady-state target cleavage rate [2]
UCCUCCAACAGCUUGGAUAGUAUUUAGUUA | 1.3 ± 0.053 | 0.0527 ± 0.0092
UGGACCUACAGCAUGCAUAGUAUUUAGUAA | 0.977 ± 0.075 | 0.0303 ± 0.0065
UCCUCCUUCAGCUUGCAUAGUAUUUAGUAA | 0.717 ± 0.04 | 0.0202 ± 0.0041
UCGACCUACAGCUGCAUAGUAUUUAGUUA | 1.3 ± 0.079 | 0.00665 ± 0.0025
UGGACGUACAGCUUGCAUAGUAAUUAGUUA | 0.725 ± 0.048 | 0.0371 ± 0.0089
UCCUGCUACAGCUUGCUUAGUAUUUUCAAA | 0.11 ± 0.028 | 
AGGAGCCUACAGCUUGCAUAGUAUUUAGUUA | 1.4 ± 0.072 | 0.0847 ± 0.013
UGGACCUACAGCUUGCAGUAGUAUUUAGUUA | 0.00477 ± 0.0038 | 
UCCUGCAACAGCUUGCAUAGAAUUUAGUUA | 0.492 ± 0.048 | 0.0261 ± 0.0079
UCCACCUACAGCUUCGCAUAGUAUUUAGUUA | 0.911 ± 0.056 | 0.0118 ± 0.0027
UGGACCUACAGCUUACAUAGUAUUUAGUUA | 1.53 ± 0.079 | 0.0508 ± 0.0082
UCGACCUACAGCUUGGUUAGUAUUUAGAAA | 0.224 ± 0.04 | 
UCCUGCUACACCAUGCAUAGUAUUUAGUUA | 0.783 ± 0.035 | 0.00793 ± 0.002
UCCUGGAUGAGCUUGGAUAGUAUUUACUUA |  | 0.00357 ± 0.0031
UGGACGUACAGCUUGCAUAGUUUUUAGUUA | 0.35 ± 0.015 | 0.0389 ± 0.0097
UGGACCUACAGCUUGCAUAGUAUUAGUUA | 0.172 ± 0.032 | 0.00299 ± 0.0019
UCGACCUACAGCAUUGCAUAGUAUUUAGUUA | 1.19 ± 0.082 | 0.0581 ± 0.012
AGGACGAUCAGCUUGCAUAGUAUUUAGAAA | 0.384 ± 0.061 | 0.0104 ± 0.0037
UCCUGGAACAGCUUGCAAAGUAUAUAGUUA | 0.459 ± 0.037 | 0.0164 ± 0.0061
UGGACCUACAGCUUGCUAUGUAUUUAGUUA | 0.115 ± 0.016 | 0.00588 ± 0.001
UGGACCUACUGCAUGCAUAGUAUUUAGUUA | 1.27 ± 0.08 | 0.0325 ± 0.0061
UGGACCUACAGCUUGCAUAGUAUUAAGUUA | 0.719 ± 0.06 | 0.0363 ± 0.006

Sequence | pre-steady-state target cleavage rate [1] | pre-steady-state target cleavage rate [2]
AGGACCUACCAGCUUGCAUAGUAUUUAGUUA | 1.17 ± 0.069 | 0.0704 ± 0.014
UCGUCCUACAGCUUGCAUAGUAUUUAGUAA | 0.82 ± 0.037 | 0.0372 ± 0.0076
UGGACCUACAGCUUUGCAUAGUAUUUAGUUA | 1.43 ± 0.11 | 0.0449 ± 0.011
UGCACCUACAGCUUGCAAAGUAUUUAGUUA | 1.23 ± 0.08 | 0.0409 ± 0.0074
UCGACCUACCAGCUUGCAUAGUAUUUAGUUA | 1.29 ± 0.064 | 0.0725 ± 0.016
ACGACCUACAGCAUGCAUAGUAUUUAGUUA | 1.43 ± 0.053 | 0.082 ± 0.021
UCCUCGUACAGCUUGCAAAGUAUUUAGUUA | 1.32 ± 0.048 | 0.0595 ± 0.012
UCCUCCUACAGCUUGCGUAGUAUUUAGUUA | 1.55 ± 0.078 | 0.0225 ± 0.0064
UGGACCUACAGCUUCAUAGUAUUUAGUUA | 1.36 ± 0.077 | 0.0221 ± 0.0047
UCCUCCUACAGCUUGCAUAGCUAUUUAGUUA | 0.0221 ± 0.01 | 
UGGACCAUCAGCUUGCAUAGUAUUUAGUAA | 1.05 ± 0.053 | 0.0577 ± 0.013
AGGACCUACAGCUUGCAUAGUUAAUUCAAA | 0.786 ± 0.23 | 
UCCUGCUACAGCUUGCAUAGUUAUUACAAA | 0.0101 ± 0.0052 | 
UCGACCUAUAGCUUGCAUAGUAUUUAGUUA | 1.04 ± 0.055 | 0.0703 ± 0.014
UGGACCUACAGCUUGGCAUAGUAUUUAGUUA | 1.01 ± 0.26 | 0.0197 ± 0.0048
AGGACACUACAGCUUGCAUAGUAUUUAGUUA | 1.13 ± 0.083 | 0.0749 ± 0.011
UCCUGGAGCAGCUUGCAUAGUAUUUAGUUA | 1.13 ± 0.044 | 0.0692 ± 0.013
UCCUGGAACAGCUGGCAUAGUAUUUAGUUA | 0.759 ± 0.038 | 0.0271 ± 0.0057
UCCUGGAUGUCCUUUCAUAGUAUUUAGUUA | 0.0134 ± 0.004 | 
UGCAGCUACAGCUUGCAUAGUAUUUAGUUA | 1.21 ± 0.081 | 0.0733 ± 0.013
UCCUGGAACAGCUUGCAUAGAUUUUAGUAA | 0.0419 ± 0.015 | 
UCCUGGAUGUCCUUGAAUAGUAUUUAGUUA | 0.0223 ± 0.0065 | 0.00268 ± 0.0026

Sequence | pre-steady-state target cleavage rate [1] | pre-steady-state target cleavage rate [2]
UCCUGCUUCAGCUUGCAUAGUAUUUAGUUA | 1.19 ± 0.051 | 0.0684 ± 0.012
AGGACCUACAGCUUGCAUUGUAUAUAGUUA | 0.395 ± 0.031 | 0.0219 ± 0.0046
UCGAUCCUACAGCUUGCAUAGUAUUUAGUUA | 1.49 ± 0.042 | 0.0686 ± 0.013
AGGACCUACAGCUUGCAUAGUAUUUAAUUA | 0.357 ± 0.033 | 0.0325 ± 0.0055
AGGACCUACAGCUAGCAUAGUAUUUAGUUA | 1.16 ± 0.061 | 0.0412 ± 0.0085
ACGACCUACAGCUAGCAUAGUAUUUAGUUA | 1.3 ± 0.052 | 0.0406 ± 0.0091
UCCUGGAUCAGCUUGCAUAGAAUUUAGUUA | 0.258 ± 0.028 | 0.0291 ± 0.0088
UCCUCCUACUGCUUGCUUAGUAUUUAGUUA | 1.06 ± 0.04 | 0.03 ± 0.0053
UCGACCUACAGCGUUGCAUAGUAUUUAGUUA | 1.21 ± 0.073 | 0.0561 ± 0.01
UCGACCUACAGCUCUGCAUAGUAUUUAGUUA | 1.32 ± 0.067 | 0.0476 ± 0.0099
UCGACCUACAGCUUGCAAUCUAUUUAGAAA | 0.129 ± 0.033 | 
UGGACCUACAGCCUUGCAUAGUAUUUAGUUA | 1.21 ± 0.081 | 0.0496 ± 0.0085
AGGACCUACAGCUUGCAUAGUAUUUUCUUA | 0.33 ± 0.049 | 0.03 ± 0.0093
UGGACCUACAGCUAGCAUAGUAUUUAGUAA | 1.08 ± 0.065 | 0.016 ± 0.0033
UCCUGCUUCAGCUUGCAUAGUAUUUAGUAA | 0.537 ± 0.036 | 0.0275 ± 0.0068
UCCUGGAUGUGCAUUGCAUAGUAUUUAGUUA | 0.223 ± 0.023 | 0.0111 ± 0.0032
UCCUGGUACAGCUAGGAUAGUAUUUAGUUA | 0.611 ± 0.084 | 0.00486 ± 0.002
UCGACCAACAGCUAGCAUAGUAUUUAGUUA | 1.08 ± 0.046 | 0.0286 ± 0.0073
UCCUGCUACCGCUUGCAUAGUAUUUAGUUA | 1.1 ± 0.1 | 0.0571 ± 0.011
UCCUCGUACAGCUUGCAUAGUAUUUAGUAA | 0.903 ± 0.048 | 0.0263 ± 0.0049
UGCACCUUCAGCUUGCAUAGUAUUUAGUUA | 1.08 ± 0.091 | 0.0562 ± 0.011
